Most compounds without a hit are left out; they make up all but 7.9% or so of the library.
HCV inh = qHTS Assay for Inhibitors of Hepatitis C Virus (HCV) | actives 3.4% (n = 340,000) | Huh7.5.1 HCVcc-Cre infection, luciferase reporter, 44 h | AID 651820, 2012 | Potency, µM (highest dose often 41.8 µM), for inactives: at the top dose activity change, negative = inhibition, actives largely listed as inhibitors; active = well fitted inhibition curve with a large enough effect; inconclusive = small, poorly fitted or top-dose-only effect, or another doubt; inactive = no such curve, though single readings can be large or run the other way; note: potency is the fitted concentration of half-maximal effect
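Antiviral activity was scored by luciferase reporter output from cells infected with HCVcc-Cre (~0.5 moi) in presence of compound, 44 h infection period, cells seeded 1,000/well 4 h prior.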
FMDV antiviral = High Throughput Screening for Foot and Mouth Disease Virus Antivirals | FMDV antiviral cell-based qHTS | Potency, µM (highest dose often 57.9 µM), for inactives: at the highest dose activity change, negative = inhibition, usual class: inhibitors | actives 1.2% (n = 410,000) | AID 1159524, 2015; calls by dose curve; tested in HEK293T cells; note: read-out not given here; potency is the fitted concentration of half-maximal effect; nearly all actives have a fitted effect of over 45% in size
MARV entry inh = qHTS for inhibitors of binding or entry into cells for Marburg Virus. Marburg virus pseudotyped entry inhibition, cell reporter. Potency, µM (highest dose often 37.8 µM), for the others: at the top dose activity change, negative = inhibition, hits mostly inhibitors. actives 1.8% (n = 300,000); calls by dose curve; tested in HEK293 cells; note: potency is the fitted concentration of half-maximal effect
HCMV antiviral = qHTS Assay for inhibitors of the human cytomegalovirus (HCMV). HFF cells, HCMV-luciferase reporter, 72 h; hits give low values. activity change, negative = inhibition, % at 57.5 µM. actives 4.5% (n = 410,000). AID 1259415, 2018; in the data active = activity change below about -60%; inconclusive = no clear call, values can overlap the other calls; inactive = above about -39%
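HFF cells seeded 16 h at 37C, treated with compounds, infected with luciferase-reporter HCMV at MOI 1 PFU/cell; luciferase read at 72 h post infection, normalized to buffer-only and Salinomycin controls.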
Lassa entry inh = qHTS for Inhibitors of binding or entry into cells for Lassa Virus; Lassa virus pseudotype entry inhibition, cell reporter; Potency, µM (top dose mostly 37.9 µM), without a hit: at the highest dose activity change, negative = inhibition, hits mostly inhibitors; actives 1.2% (n = 300,000); AID 540256, 2011; calls by dose curve; tested in HEK293 cells; note: potency is the fitted concentration of half-maximal effect; nearly all actives have a fitted effect of over 50% in size
* hit, by the source's call; ? = inconclusive; . = no result given; [ ] = another dose, or the depositor's remark. % is set by controls: 0 for no effect and ±100 for the full control effect.

SMILES | HCV inh | FMDV antiviral | MARV entry inh | HCMV antiviral | Lassa entry inh
CCC1=Nc2cc(C(=O)NCCCOC)ccc2Sc2ccc(Br)cc21 | . | -3.7% | ? | -87.4* | ?
O=C(NC(=S)Nc1ccccc1N1CCCCC1)c1ccccc1 | 11.2µM* | ? | . | -18.7 | .
CC1CCCN(S(=O)(=O)c2ccc(NC(=O)C3CCN(C(=O)c4ccco4)CC3)cc2)C1 (stereo not given) | -28.9% | 16.7% | -24.0%[46.1 µM] | -60.1* | -8.4%[46.1 µM]
COc1ccc(/C=C/c2nc3ccccc3n2C)cc1 | ? | 1.78µM* | ? | -85.1* | 0.112µM*
CN1CCN(c2ccc(-c3cccc(NC(=O)COc4ccc(Cl)cc4Cl)c3)nn2)CC1 | 11.2µM* | ? | ? | -26.2 | 4.47µM*
CCOc1ccc(NS(=O)(=O)c2cc(Cl)ccc2OC)cc1 | -13.3% | -16.7% | ? | 11.0 | 0.0%
COc1ccc(C(CNc2ncnc3sccc23)N(C)C)cc1OC (stereo not given) | -3.4% | -24.4% | 9.6%[46.1 µM] | 84.9 | ?
COc1cc(NC(=O)Cn2cc(S(=O)(=O)N3CCC(C)CC3)c3ccccc3c2=O)cc(OC)c1OC | . | 0.0% | 10µM* | -12.4 | -26.3%[46.1 µM]
CC(C)COCc1ccc(O)c2ncccc12 | 2.82µM* | -14.8% | ? | ? | ?
COc1ccc2c(c1)CC(C(=O)Nc1cc(Cl)ccc1C)CO2 (stereo not given) | . | 1.6% | . | -34.7 | -7.0%[46.1 µM]
COc1ccc(NS(=O)(=O)c2cc(NC(=O)[C@@H](NC(=O)c3ccccc3)C(C)C)ccc2C)cc1 | ? | 58.8% | ? | -87.4* | ?
CCOC(=O)C1CCCN(CCc2ccccc2)C1 (stereo not given) | 6.2% | -12.9% | . | 25.4 | .
c1ccc(-c2cn3nc(-c4ccccc4)cnc3n2)cc1 | 10.3% | 5.4% | -4.1% | 29.6 | ?
c1ccc(CNc2ncnc3sccc23)cc1 | 6.5% | ? | . | -93.7* | .
Cc1c(C(=O)NCCNc2ncc(C(F)(F)F)cc2Cl)cccc1[N+](=O)[O-] | 11.2µM* | -14.2% | -29.1% | -7.8 | ?
COc1ccc(N/C=C(\C=C\C#N)S(=O)(=O)c2ccccc2)cc1 | 5.6% | ? | . | -5.5 | .
COc1ccc(-c2csc(NC(=O)c3ccccc3S(C)(=O)=O)n2)cc1 | ? | 25.1µM* | ? | ? | ?
COc1cc2[nH]c(=O)n(CCCC(=O)NCc3ccc(Cl)cc3)c(=O)c2cc1OC | . | 4.7% | -3.4%[46.1 µM] | -0.8 | -1.7%[46.1 µM]
O=C(C1CC1)N1CC(=O)N2[C@@H](CO)[C@H](c3ccc(Br)cc3)[C@@H]2C1 | . | . | . | -16.9 | .
CCOC(=O)c1c(CC(C)C)csc1NC(=O)COC(=O)c1ccc(O)cc1 | ? | 35.5µM* | -1.9% | -19.0 | ?
Cc1nc2cc(NC(=O)Nc3nccs3)ccc2n1C | -1.7% | . | ? | 35.4 | 13µM*
COc1ccc(OC)c(-c2nc(C(=O)NCC3CCCO3)cc3c2[nH]c2ccccc23)c1 (stereo not given) | 10µM* | -16.5% | . | 23.0 | .
COc1cc(C2C3=C(CC(C)(C)CC3=O)NC3=C2C(=O)c2ccccc23)ccc1O (stereo not given) | ? | -9.8% | -3.9%[46.1 µM] | -25.9 | -3.6%
Cc1cccc(N(CC(=O)Nc2cccnc2)S(C)(=O)=O)c1 | 1.7% | -9.1% | . | -7.9 | .
CCC1(C2CCN(C(=O)c3ccccc3Cl)CC2)NC(=O)N(CCc2scnc2C)C1=O (stereo not given) | . | 9.4% | . | . | .
SMILES | HCV inh | FMDV antiviral | MARV entry inh | HCMV antiviral | Lassa entry inh
O=C1N/C(=N\N=C\c2ccc3ncccc3c2)SC1Cc1ccc(SC(F)F)cc1 (stereo not given) | -0.2% | 5.9% | -10.5% | 19.5 | ?
O=C(COc1ccc2ccc(=O)oc2c1)Nc1cccc(S(=O)(=O)N2CCCCC2)c1 | ? | 14.1µM* | -7.2% | 38.1 | 5.5%
COc1ccc(C(=O)OCC(=O)NC(=O)NC(C)C)cc1OC | -18.5% | -23.2% | . | 10.7 | .
O=C(CN(c1cccc(C(F)(F)F)c1)S(=O)(=O)c1ccccc1)Nc1cccc(Cl)c1 | . | ? | . | -66.2* | -14.6%[46.1 µM]
O=C(Nc1ccccc1C(=O)NCc1cccnc1)c1ccccc1F | 3.0% | -4.5% | . | -0.2 | .
COC(=O)c1ccc(C[n+]2ccccc2)cc1 | -3.2% | -13.3% | ? | 1.9 | ?
CC(C)Oc1ccc(CNC(=O)c2ccc3c(c2)nc2n3CCCCC2)cc1 | . | 44.5% | . | 83.2 | ?
COc1ccc(-c2nc(CS(=O)CC(=O)NCc3ccc(Cl)cc3)c(C)o2)cc1OC (stereo not given) | ? | -3.8% | -6.3%[46.1 µM] | -36.5 | 2.7%[46.1 µM]
Cc1ccc(S(=O)(=O)Nc2ccc3c(c2)OCCO3)cc1 | -8.1% | 22.2% | -25.1%[46.1 µM] | 14.6 | ?
Clc1ccc(C2=Nc3cc(Cl)ccc3OC2)cc1 | 3.3% | 0.0% | . | 12.7 | .
C=CCCC1(C(=O)c2ccccc2)C(=O)C(CC=C(C)C)=C(OC)C(CC=C(C)C)(CCC=C(C)C)C1=O (stereo not given) | . | . | -1.2%[14.2 µM] | . | ?
CCCN(CC(=O)Nc1ccccc1C)C(=O)c1ccc(N2CCCC2=O)cc1 | 7.0% | 0.4% | . | -30.2 | .
C/C(CC(=O)Nc1ccccn1)=N\NC(=O)c1ccccc1 | 3.9% | . | . | . | .
COc1cccc(NC(=O)C(Nc2ccccc2)c2ccccc2F)c1 (stereo not given) | . | . | . | -67.2* | .
CCC(=O)N1CCC(C)(C(=O)NCc2ccc(F)cc2)C1 (stereo not given) | . | -5.5% | . | -19.3 | .
COc1ccc(Cn2ccnc2SCC(=O)Nc2ccc3c(c2)OCCO3)cc1 | . | 27.2% | . | 3.7 | -14.4%[46.1 µM]
Cc1ccccc1NS(=O)(=O)c1cc(C(=O)NCCSC2CCCCC2)ccc1C | ? | . | ? | ? | 8.2µM*
O=C(N/N=C/c1cc(Br)ccc1O)C(=O)Nc1ccccc1OC(F)(F)C(F)F | ? | -27.7% | ? | -105.3* | ?
COc1cccc(-c2nc(NC3CCNCC3)c3ccccc3n2)c1 | . | -13.6% | . | . | .
COc1ccc(NC(=O)N(C)C[C@H]2Oc3c(NC(=O)c4nc5ccccc5s4)cccc3C(=O)N([C@@H](C)CO)C[C@H]2C)cc1 | ? | -13.8% | . | -102.5* | .
FC(F)(F)c1nc(NCc2cccnc2)c2ccccc2n1 | -25.1% | -24.6% | -14.3%[46.1 µM] | -61.9* | 18.2%[46.1 µM]
O=C(c1ccccc1)N(Cc1cccc(Br)c1)C1CCS(=O)(=O)C1 (stereo not given) | 17.8% | -20.2% | . | ? | .
S=c1[nH]nc(COc2ccccc2)n1/N=C/c1ccncc1 | 11.2% | -14.5% | . | -4.0 | .
Cc1cc(C)c(C(=O)/C=C/c2cccc3ccccc23)c(=O)[nH]1 | 11.2µM* | ? | ? | -103.5* | 6.31µM*
Cc1ccc(NC(C)C(=O)N/N=C/c2ccc([N+](=O)[O-])s2)cc1 (stereo not given) | ? | -4.0% | ? | -70.0* | ?
Cn1cc(/C=N/NC(=O)COc2ccccc2[N+](=O)[O-])c2ccccc21 | ? | -13.3% | -37.8% | -63.6* | 23.8%
O=C(Nc1nccs1)c1ccc(COc2ccccc2Br)o1 | 11.2µM* | . | ? | 37.5 | -22.1%
COC(=O)Oc1ccc(/C=N/NC(=O)CSCc2ccc(Cl)cc2)cc1OC | ? | ? | -38.6% | -60.0* | ?
Cc1noc(/C=C/c2ccco2)c1S(=O)(=O)N1CCC(C(=O)Nc2ccc(F)cc2F)CC1 | . | ? | ? | ? | -3.2%[46.1 µM]

Assay outcomes from PubChem.
